# Measured values reported in the supplement of paper PMC11732987, “Enantioselective OTUD7B fragment discovery through chemoproteomics screening and high-throughput optimisation” (Communications Chemistry, 2025).
# A number with no mark means an inactive call.
# What was measured:
# Assay in all cases: log2 ratio of Biotin-Ahx-Ub-VS probe labelling (compound/DMSO); higher = less target engagement, active = hit call of the paper (q ≤ 0.05, log2 ratio ≤ -1)
# Details in all cases: treatment time: 3 h
# [1] = compound: CN(Cc1cccc(Br)c1)C(=O)CCl
# Summary of the method: (§1)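 Compound at 50 or 200 µM, or DMSO, was applied for 3 h in triplicate to HEK293T lysate (495 µg per sample, Tris/CHAPS/IGEPAL buffer with protease inhibitors), after which Biotin-Ahx-Ub-VS was added at 0.5 µM final for 1 h. The labelled DUBs were pulled down with NeutrAvidin, digested with LysC and trypsin, and run by diaPASEF LC-MS/MS. Ratios are averaged base-two logs of compound over DMSO from median-normalised label-free quantities by unpaired t-test, counting only proteins with at least 2 unique peptides.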
# [2] = compound: CN(Cc1cccc(OCc2ccccc2C)c1)C(=O)CCl
# Summary of the method: as §1
# [3] = compound: CN(Cc1ccccc1)C(=O)CCl
# Summary of the method: as §1
# [4] = compound: COc1ccc(CN(C)C(=O)CCl)cc1
# Summary of the method: as §1
# [5] = compound: COc1cccc(CN(CCCc2ccccc2)C(=O)CCl)c1
# Summary of the method: as §1
# [6] = compound: ClCC(=O)N1CCc2cc(Cl)c(Cl)cc2C1
# Summary of the method: as §1
# [7] = compound: ClCC(=O)N1CCc2nc(ncc2C1)-c1ccccc1
# Summary of the method: as §1
# [8] = compound: ClCC(=O)N1CCc2nocc2C1
# Summary of the method: as §1
# [9] = compound: ClCC(=O)N1CCc2scc(Br)c2C1
# Summary of the method: as §1
# [10] = compound: ClCC(=O)NC(C1CCCC1)c1cccs1
# Summary of the method: as §1
# [11] = compound: ClCC(=O)NC1CCCc2ccccc12
# Summary of the method: as §1
# [12] = compound: ClCC(=O)NC1CCOc2ccc(Cl)cc12
# Summary of the method: as §1
# [13] = compound: ClCC(=O)NC1CCSc2ccccc12
# Summary of the method: as §1
# [14] = compound: ClCC(=O)N[C@H]1CCCc2ccccc12
# Summary of the method: as §1
# [15] = compound: Fc1ccc(N2CCN(c3nc4c(CN(C(CCl)=O)CC4)cn3)CC2)cc1.Cl.Cl
# Summary of the method: as §1
# Sequence of UniProt Q9P275 (Q9P275 whole entry): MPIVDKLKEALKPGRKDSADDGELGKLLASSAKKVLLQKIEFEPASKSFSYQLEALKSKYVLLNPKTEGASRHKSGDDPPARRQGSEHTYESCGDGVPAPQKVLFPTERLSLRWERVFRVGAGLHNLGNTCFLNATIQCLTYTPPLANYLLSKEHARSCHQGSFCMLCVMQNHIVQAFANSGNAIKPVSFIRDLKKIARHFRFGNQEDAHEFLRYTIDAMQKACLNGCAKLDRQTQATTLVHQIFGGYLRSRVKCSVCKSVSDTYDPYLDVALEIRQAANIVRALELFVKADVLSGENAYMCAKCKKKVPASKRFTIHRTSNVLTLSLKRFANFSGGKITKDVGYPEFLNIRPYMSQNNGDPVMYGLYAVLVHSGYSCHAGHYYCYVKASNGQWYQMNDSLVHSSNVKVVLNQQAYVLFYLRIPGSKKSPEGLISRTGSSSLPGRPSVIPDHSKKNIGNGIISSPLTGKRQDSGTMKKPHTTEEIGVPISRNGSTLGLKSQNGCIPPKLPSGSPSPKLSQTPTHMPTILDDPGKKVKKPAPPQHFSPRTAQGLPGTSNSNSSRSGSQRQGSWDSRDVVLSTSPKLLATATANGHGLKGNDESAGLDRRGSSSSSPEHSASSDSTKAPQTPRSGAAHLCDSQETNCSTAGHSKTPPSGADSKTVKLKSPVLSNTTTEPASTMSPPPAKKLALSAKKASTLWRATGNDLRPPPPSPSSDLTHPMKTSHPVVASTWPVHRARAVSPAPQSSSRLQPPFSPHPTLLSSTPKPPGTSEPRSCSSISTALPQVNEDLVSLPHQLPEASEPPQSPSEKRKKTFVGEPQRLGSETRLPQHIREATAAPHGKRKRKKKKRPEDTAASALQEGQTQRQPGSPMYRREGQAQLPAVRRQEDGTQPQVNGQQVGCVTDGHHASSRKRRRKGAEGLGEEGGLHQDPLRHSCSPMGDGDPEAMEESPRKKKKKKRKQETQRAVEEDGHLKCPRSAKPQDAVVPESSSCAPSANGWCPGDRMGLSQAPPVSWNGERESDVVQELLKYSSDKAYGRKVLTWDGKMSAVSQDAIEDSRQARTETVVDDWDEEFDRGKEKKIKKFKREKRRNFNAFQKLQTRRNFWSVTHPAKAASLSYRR
# Sequence of UniProt Q9Y5T5 (Q9Y5T5 whole entry, looked up): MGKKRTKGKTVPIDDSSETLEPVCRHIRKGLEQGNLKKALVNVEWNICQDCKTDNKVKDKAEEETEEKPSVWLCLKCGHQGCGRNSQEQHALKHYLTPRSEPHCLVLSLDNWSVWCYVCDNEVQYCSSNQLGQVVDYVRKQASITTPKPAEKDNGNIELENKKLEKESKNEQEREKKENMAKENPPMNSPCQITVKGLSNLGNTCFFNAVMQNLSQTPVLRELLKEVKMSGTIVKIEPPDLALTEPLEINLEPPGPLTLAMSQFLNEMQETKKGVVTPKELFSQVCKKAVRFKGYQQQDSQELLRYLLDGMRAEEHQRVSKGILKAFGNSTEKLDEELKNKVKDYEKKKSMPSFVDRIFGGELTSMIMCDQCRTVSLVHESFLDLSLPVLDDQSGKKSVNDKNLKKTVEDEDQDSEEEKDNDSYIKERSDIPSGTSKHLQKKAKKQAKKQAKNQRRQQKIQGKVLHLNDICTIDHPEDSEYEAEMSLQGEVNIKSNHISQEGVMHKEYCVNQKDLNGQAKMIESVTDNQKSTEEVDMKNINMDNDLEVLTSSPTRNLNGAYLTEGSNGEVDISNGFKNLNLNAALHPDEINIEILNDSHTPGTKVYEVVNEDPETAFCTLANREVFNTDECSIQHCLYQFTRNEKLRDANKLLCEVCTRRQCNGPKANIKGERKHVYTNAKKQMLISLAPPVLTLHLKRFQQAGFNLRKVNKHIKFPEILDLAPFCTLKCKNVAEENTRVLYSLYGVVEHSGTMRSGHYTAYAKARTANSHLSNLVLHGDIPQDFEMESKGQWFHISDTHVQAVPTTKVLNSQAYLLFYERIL
# Sequence of UniProt Q14694 (Q14694 whole entry): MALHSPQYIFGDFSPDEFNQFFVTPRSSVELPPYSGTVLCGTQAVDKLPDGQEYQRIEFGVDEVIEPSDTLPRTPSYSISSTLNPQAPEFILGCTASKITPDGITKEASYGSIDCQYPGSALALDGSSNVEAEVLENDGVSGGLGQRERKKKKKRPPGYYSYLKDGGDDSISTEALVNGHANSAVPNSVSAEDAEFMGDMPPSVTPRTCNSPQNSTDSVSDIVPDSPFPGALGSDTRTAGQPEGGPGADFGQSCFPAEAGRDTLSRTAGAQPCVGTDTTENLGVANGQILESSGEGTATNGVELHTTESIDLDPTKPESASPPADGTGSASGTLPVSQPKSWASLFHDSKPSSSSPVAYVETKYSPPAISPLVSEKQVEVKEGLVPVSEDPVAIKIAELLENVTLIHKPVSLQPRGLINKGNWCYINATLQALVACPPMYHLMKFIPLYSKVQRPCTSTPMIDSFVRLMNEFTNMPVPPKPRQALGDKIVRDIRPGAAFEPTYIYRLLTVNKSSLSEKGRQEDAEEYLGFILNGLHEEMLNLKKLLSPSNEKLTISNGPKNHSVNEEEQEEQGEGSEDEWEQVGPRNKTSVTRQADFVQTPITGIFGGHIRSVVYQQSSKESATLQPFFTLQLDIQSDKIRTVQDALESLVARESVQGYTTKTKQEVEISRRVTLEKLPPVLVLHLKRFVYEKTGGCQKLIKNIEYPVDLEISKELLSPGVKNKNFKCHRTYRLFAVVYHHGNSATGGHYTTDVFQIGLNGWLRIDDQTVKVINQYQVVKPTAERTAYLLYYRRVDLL
# Sequence of UniProt Q9UGI0 (Q9UGI0 whole entry): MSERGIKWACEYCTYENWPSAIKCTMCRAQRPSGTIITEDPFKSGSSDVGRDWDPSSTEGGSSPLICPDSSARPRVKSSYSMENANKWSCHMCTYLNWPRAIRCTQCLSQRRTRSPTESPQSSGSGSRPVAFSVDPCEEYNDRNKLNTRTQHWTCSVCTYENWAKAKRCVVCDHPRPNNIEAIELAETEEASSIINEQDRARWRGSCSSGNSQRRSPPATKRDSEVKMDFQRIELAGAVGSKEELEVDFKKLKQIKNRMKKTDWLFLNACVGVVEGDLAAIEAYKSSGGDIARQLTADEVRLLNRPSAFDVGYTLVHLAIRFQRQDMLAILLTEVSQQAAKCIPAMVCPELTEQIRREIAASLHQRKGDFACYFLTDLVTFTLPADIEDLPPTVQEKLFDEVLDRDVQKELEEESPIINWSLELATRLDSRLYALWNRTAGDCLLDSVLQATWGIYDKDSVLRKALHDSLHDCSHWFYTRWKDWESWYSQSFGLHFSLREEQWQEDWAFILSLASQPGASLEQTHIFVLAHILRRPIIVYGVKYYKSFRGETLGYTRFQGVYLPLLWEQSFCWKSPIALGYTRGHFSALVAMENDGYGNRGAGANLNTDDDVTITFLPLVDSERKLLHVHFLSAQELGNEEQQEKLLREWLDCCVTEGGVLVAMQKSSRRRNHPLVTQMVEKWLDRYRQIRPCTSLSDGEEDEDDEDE
# Sequence of UniProt Q9UHP3 (Q9UHP3 whole entry): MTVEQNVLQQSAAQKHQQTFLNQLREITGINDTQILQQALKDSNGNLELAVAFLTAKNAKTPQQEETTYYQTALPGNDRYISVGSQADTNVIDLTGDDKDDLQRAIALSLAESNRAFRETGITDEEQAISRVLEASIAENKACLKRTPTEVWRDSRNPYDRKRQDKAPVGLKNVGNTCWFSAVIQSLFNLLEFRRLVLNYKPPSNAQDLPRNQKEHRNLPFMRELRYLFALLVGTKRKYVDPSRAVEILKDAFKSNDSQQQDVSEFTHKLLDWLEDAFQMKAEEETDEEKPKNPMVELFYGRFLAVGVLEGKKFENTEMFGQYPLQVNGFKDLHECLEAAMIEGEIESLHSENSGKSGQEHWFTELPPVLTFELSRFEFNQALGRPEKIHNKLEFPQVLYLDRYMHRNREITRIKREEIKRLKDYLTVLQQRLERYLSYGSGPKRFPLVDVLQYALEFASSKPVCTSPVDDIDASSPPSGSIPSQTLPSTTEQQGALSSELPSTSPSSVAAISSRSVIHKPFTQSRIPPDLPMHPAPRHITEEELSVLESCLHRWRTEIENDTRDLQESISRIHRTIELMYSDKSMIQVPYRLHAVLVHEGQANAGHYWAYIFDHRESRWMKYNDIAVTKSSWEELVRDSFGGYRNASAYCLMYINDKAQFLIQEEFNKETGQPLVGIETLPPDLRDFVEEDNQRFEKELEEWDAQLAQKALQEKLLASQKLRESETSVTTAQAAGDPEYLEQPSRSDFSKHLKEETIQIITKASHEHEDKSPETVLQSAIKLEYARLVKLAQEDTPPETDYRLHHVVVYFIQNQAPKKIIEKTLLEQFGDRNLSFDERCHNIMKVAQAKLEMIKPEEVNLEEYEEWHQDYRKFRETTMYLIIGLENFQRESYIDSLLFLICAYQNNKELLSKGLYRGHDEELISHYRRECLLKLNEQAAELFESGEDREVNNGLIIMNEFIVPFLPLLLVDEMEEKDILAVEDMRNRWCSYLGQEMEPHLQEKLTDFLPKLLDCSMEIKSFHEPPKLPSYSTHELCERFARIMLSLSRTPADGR
Target,log2 ratio of Biotin-Ahx-Ub-VS probe labelling ([1]; compound concentration: 50uM),log2 ratio of Biotin-Ahx-Ub-VS probe labelling ([1]; compound concentration: 200uM),log2 ratio of Biotin-Ahx-Ub-VS probe labelling ([2]; compound concentration: 50uM),log2 ratio of Biotin-Ahx-Ub-VS probe labelling ([2]; compound concentration: 200uM),log2 ratio of Biotin-Ahx-Ub-VS probe labelling ([3]; compound concentration: 50uM),log2 ratio of Biotin-Ahx-Ub-VS probe labelling ([3]; compound concentration: 200uM),log2 ratio of Biotin-Ahx-Ub-VS probe labelling ([4]; compound concentration: 50uM),log2 ratio of Biotin-Ahx-Ub-VS probe labelling ([4]; compound concentration: 200uM),log2 ratio of Biotin-Ahx-Ub-VS probe labelling ([5]; compound concentration: 50uM),log2 ratio of Biotin-Ahx-Ub-VS probe labelling ([5]; compound concentration: 200uM),log2 ratio of Biotin-Ahx-Ub-VS probe labelling ([6]; compound concentration: 50uM),log2 ratio of Biotin-Ahx-Ub-VS probe labelling ([6]; compound concentration: 200uM),log2 ratio of Biotin-Ahx-Ub-VS probe labelling ([7]; compound concentration: 50uM),log2 ratio of Biotin-Ahx-Ub-VS probe labelling ([7]; compound concentration: 200uM),log2 ratio of Biotin-Ahx-Ub-VS probe labelling ([8]; compound concentration: 50uM),log2 ratio of Biotin-Ahx-Ub-VS probe labelling ([8]; compound concentration: 200uM),log2 ratio of Biotin-Ahx-Ub-VS probe labelling ([9]; compound concentration: 50uM),log2 ratio of Biotin-Ahx-Ub-VS probe labelling ([9]; compound concentration: 200uM),log2 ratio of Biotin-Ahx-Ub-VS probe labelling ([10]; compound concentration: 50uM),log2 ratio of Biotin-Ahx-Ub-VS probe labelling ([10]; compound concentration: 200uM),log2 ratio of Biotin-Ahx-Ub-VS probe labelling ([11]; compound concentration: 50uM),log2 ratio of Biotin-Ahx-Ub-VS probe labelling ([11]; compound concentration: 200uM),log2 ratio of Biotin-Ahx-Ub-VS probe labelling ([12]; compound concentration: 50uM),log2 ratio of Biotin-Ahx-Ub-VS probe labelling ([12]; compound concentration: 200uM),log2 ratio of Biotin-Ahx-Ub-VS probe labelling ([13]; compound concentration: 50uM),log2 ratio of Biotin-Ahx-Ub-VS probe labelling ([13]; compound concentration: 200uM),log2 ratio of Biotin-Ahx-Ub-VS probe labelling ([14]; compound concentration: 50uM),log2 ratio of Biotin-Ahx-Ub-VS probe labelling ([14]; compound concentration: 200uM),log2 ratio of Biotin-Ahx-Ub-VS probe labelling ([15]; compound concentration: 50uM),log2 ratio of Biotin-Ahx-Ub-VS probe labelling ([15]; compound concentration: 200uM)
USP16 (UniProt Q9Y5T5),-0.307,-1.27 (active),-0.495,-0.496,-0.434,-0.669,-0.00981,-0.105,-0.312,-0.936,-0.694,-0.189,-0.0935,-1.62 (active),-0.0383,-0.326,-0.507,0.00388,-0.325,-0.246,-0.384,-0.472,-0.353,-0.626,-0.00515,-0.114,0.221,0.339,-0.277,-0.62
USP25 (UniProt Q9UHP3),0.514,-1.46 (active),-1.05 (active),-0.67,-0.138,-0.338,-0.545,-0.345,0.265,-0.358,0.409,-0.517,-0.562,0.332,-0.946,-0.711,0.621,-0.242,-0.129,-0.557,-0.808,0.0737,0.221,0.509,-0.0574,-0.126,-0.809,-1.97 (active),0.382,-1.03
USP36 (UniProt Q9P275),-0.113,-0.219,-0.207,-0.146,-0.167,-0.139,-0.166,-0.1,-0.116,-0.158,-0.152,0.149,-0.0391,-0.252,-0.06,-0.0333,0.0162,0.122,-0.296,-0.0298,0.0611,0.171,-0.00761,-0.088,0.158,0.1,-0.0619,-0.0962,-0.181,-0.183
UniProt Q9UGI0,-0.13,-0.336,-0.392,-0.664,-0.482,-0.697,-0.127,-0.258,-0.157,-0.231,0.132,-0.542,0.0381,-0.223,-0.539,-1.16 (active),-0.277,-1.14 (active),-0.0906,0.116,-0.0757,-0.346,-0.41,-0.0672,-0.265,-0.226,-0.182,-0.337,-0.0659,-0.664
USP10 (UniProt Q14694),-0.146,-0.153,-0.287,-0.0982,-0.177,0.0371,-0.151,-0.0732,-0.12,0.0548,-0.188,-0.0346,-0.0484,-0.151,-0.2,-0.136,-0.066,0.0425,-0.148,0.0706,-0.107,0.139,-0.314,-0.0917,-0.0829,0.0327,-0.162,0.0178,-0.0782,-0.162
